Inconclusive results are not listed. Activity calls are given as the source filed them. Rule for the calls: active = hit-call score of the fitted dose curve at least 0.9, where 1 is the maximum; inconclusive = response in the unintended direction; inactive = score below 0.9.
Test: ACEA_ER_80hr: ACEA Biosciences xCELLigence Real-Time Cell Analysis on Estrogen Receptor Agonism for Proliferation (AID 2282667)
Conditions: T47D proliferation, impedance (xCELLigence), 80 h
Outline: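 Impedance readout (RT-CES) of T47D proliferation at 80 h post-dose; gain of signal vs DMSO baseline. Compounds: 8 conc, 1:4 serial, top 100 uM final, ≤0.5% DMSO; biological duplicate.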

Structure (SMILES) | outcome | AC50
N#CCCCC(C#N)CCC#N (stereo not drawn) | inactive | –
NC(=O)c1cnccn1 | inactive | –
O=S(=O)(O)C(F)(F)C(F)(F)OC(F)(F)C(F)(F)F | inactive | –
CCCCCCCC(=O)N(C)C | inactive | –
CCCCCCCOC(C)=O | inactive | –
CCCCC/C=C\C=C\C(=O)OCC | inactive | –
c1ccc(-c2nn[nH]n2)cc1 | – | 26.1 nM (active)
Nc1ccc(N)c([N+](=O)[O-])c1 | inactive | –
CC(C)(O)C(=O)c1ccc(OCCO)cc1 | inactive | –
CCCCN(CCO)CCO | inactive | –
CC(C)C(=O)c1ccccc1 | inactive | –
CCCCCCCCCCCCS | inactive | –
[Cl][Dy]([Cl])[Cl] | – | 43 nM (active)
CCNC(=S)NCC | inactive | –
CN1CCc2cccc3c2[C@H]1Cc1ccc(O)c(O)c1-3 | inactive | –
CC(C)=CC(=O)O | – | 3270 nM (active)
CCC=C(C)C=O | inactive | –
CC(=O)OC(C)(C)C | inactive | –
CCOC(=O)CCCCCCCCC(=O)OCC | inactive | –
CCC(C)(CCCC(C)C)OC(C)=O (stereo not drawn) | inactive | –
COc1ccc2[nH]cc(CCNC(C)=O)c2c1 | inactive | –
[O-]/[N+](=N\O)c1ccccc1 | inactive | –
CCCCCCCCCCCCOCCOS(=O)(=O)O | – | 1980 nM (active)
CC(C)OB(OC(C)C)OC(C)C | inactive | –
CCO[Si](CCC#N)(OCC)OCC | inactive | –
O=C(O)C(F)(F)C(F)(F)C(F)(F)C(F)(F)C(F)(F)C(F)(F)C(F)(F)C(F)F | – | 14600 nM (active)
CC1(C)[C@H](C=C(Cl)Cl)[C@H]1C(=O)OCc1cccc(Oc2ccccc2)c1 | inactive | –
CC(=O)OCC=C(C)CCC=C(C)CCC=C(C)C | inactive | –

From PubChem BioAssay (EPA / NIEHS)
